Test results taken from ChEMBL document CHEMBL3433997, “St. Jude Leishmania screening dataset” (2016).

Experiments:
Format in all cases: functional
[1] = target: Solute carrier family 2, facilitated glucose transporter member 1 (Homo sapiens) (UniProt P11166); test: ST_JUDE_LEISH: Cytotoxicity at 2uM final concentration against transgenic Leishmania Mexicana promastigotes LmGLUT1 that are glucose transport deficient and complemented with the human glucose transporter GLUT1. Activity is measured by DNA content using SYBR green in vitro
[2] = target: Hexose transporter 1 (Plasmodium falciparum) (UniProt O97467); test: ST_JUDE_LEISH: Cytotoxicity at 2uM final concentration against transgenic Leishmania Mexicana promastigotes LmPfHT that are glucose transport deficient and complemented with the Plasmodium falciparum hexose transporter. Activity is measured by DNA content using SYBR green in vitro
[3] = target: Glucose transporter (Leishmania mexicana) (UniProt O61059); test: ST_JUDE_LEISH: Cytotoxicity at 2uM final concentration against transgenic Leishmania Mexicana promastigotes LmGT2 that are glucose transport deficient and complemented with the L. Mexicana glucose transporter 2. Activity is measured by DNA content using SYBR green in vitro

Sequence of Solute carrier family 2, facilitated glucose transporter member 1 (Homo sapiens) (P11166 whole entry): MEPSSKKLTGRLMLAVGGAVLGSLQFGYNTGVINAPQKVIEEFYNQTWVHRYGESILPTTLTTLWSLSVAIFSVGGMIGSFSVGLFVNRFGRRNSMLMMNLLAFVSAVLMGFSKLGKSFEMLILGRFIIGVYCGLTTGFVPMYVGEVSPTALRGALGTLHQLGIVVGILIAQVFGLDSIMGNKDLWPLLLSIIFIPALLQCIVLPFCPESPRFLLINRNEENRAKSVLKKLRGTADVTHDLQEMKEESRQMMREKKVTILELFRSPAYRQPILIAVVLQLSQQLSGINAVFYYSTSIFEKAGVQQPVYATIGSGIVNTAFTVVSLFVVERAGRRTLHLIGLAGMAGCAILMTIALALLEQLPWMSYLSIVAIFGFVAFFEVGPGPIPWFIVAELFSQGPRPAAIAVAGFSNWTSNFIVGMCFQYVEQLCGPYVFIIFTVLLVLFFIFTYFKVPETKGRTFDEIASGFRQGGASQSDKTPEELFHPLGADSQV

Row | SMILES | inhibition [1] | inhibition [2] | inhibition [3]
1 | Fc1ccc(-c2csc3ncnc(Cl)c23)cc1 | -0.36% | -0.72% | -2.14%
2 | Cc1cc(Br)cnc1CCCCNC1=NC(=O)CN1C | 0.57% | -0.02% | 0.12%
3 | Oc1cccc(/C=N/Nc2ccnc3cc(Cl)ccc23)c1 | 4.49% | 0.91% | 3.14%
4 | Fc1cc(Cl)ccc1Nc1ccnc2cc(-c3ccc(CNCCN4CCOCC4)o3)ccc12 | 1.58% | 1.07% | 0.9%
5 | CN1CCN(c2ccc(-c3nc4ccc(OCc5cc(Cl)cc(Cl)c5)c(C(N)=O)c4[nH]3)cc2)CC1 | 1.82% | 5.73% | 0.86%
6 | O=C(CC1CCCC1)N(Cc1ccc(-c2ccc(CNC3Cc4ccccc4C3)cc2)cc1)CC1CCCCN1 (stereo not given) | 38.3% | 4.62% | 2.06%
7 | COc1ccccc1C(=O)Nc1cccc(N2CCC(NCc3ccc(-n4cccn4)cc3)CC2)c1 | 9.93% | 10.7% | 5.84%
8 | CCc1c(CCNCCCCCCNCCc2ccc(OC)cc2)ccc(OC)c1OC | 5.63% | 5.5% | 5.8%
9 | CN(C)CCCNCc1ccc(-c2ccc(CNCCOc3ccccc3)cc2)cc1 | 2.4% | 4.11% | 2.46%
10 | O=C(Nc1ccc(Br)cc1)c1cc(Br)ccc1NS(=O)(=O)c1ccc(C(F)(F)F)cc1 | 0.82% | 0.98% | 0.46%
11 | Cc1cc(=NN=Cc2cccc(Cl)c2)c2cc(F)ccc2[nH]1 | 5.23% | 5.15% | 4.84%
12 | Nc1ncnc2c1ncn2C(CO)Cc1ccc(O)cc1 (stereo not given) | 9.32% | 6.45% | 8.36%
13 | CN1CCN(c2ccc(CNc3ccc4ncc(-c5ccc(OC(F)(F)F)cc5)n4n3)cc2)CC1 | -2.29% | -1.23% | -1.25%
14 | Cc1[nH]c(C)c(-c2cccc(-c3ccc(OC(F)(F)F)cc3)c2)c(=O)c1Br | 1.89% | 4.46% | -1.64%
15 | O=C(Nc1ccc(-c2cccc(-c3nc4cc(C(F)(F)F)ccc4[nH]3)c2)cc1)Nc1ccc(Cl)c(Cl)c1 | 10.9% | 7.67% | 13%
16 | Cc1cc(N2CCNCC2)c2cc(NC(=O)Nc3ccc(Cl)c(Cl)c3)ccc2n1 | 3.19% | 3.7% | 3.64%
17 | CCN1C(=O)C(=NN=C(S)N2CCCC2)c2ccccc21 | -0.3% | -1.51% | -3.35%
18 | O=C(Nc1ccc(Cl)cc1)Nc1ccc(Cn2ncc(N3CCCNCC3)c(Cl)c2=O)cc1 | 2.02% | 5.96% | 2.56%

Row | SMILES | inhibition [1] | inhibition [2] | inhibition [3]
19 | CN1CCN(CC(=O)Nc2ccc(-c3ccc(-c4nc5ccccc5[nH]4)cc3)cc2)CC1 | 8.17% | 6.39% | 9.57%
20 | Cc1ccc(Nc2nccc(NCC(O)c3cccc(F)c3)n2)cc1 (stereo not given) | 0.93% | 1.15% | -0.59%
21 | CCC(CC(C)C(=O)O)=C(c1ccccc1)c1ccccc1 (stereo not given) | -0.78% | -0.86% | 0.2%
22 | CN1CCN(Cc2ccc(-c3ccc4c(Nc5cc(O)c(F)cc5Cl)ccnc4c3)o2)CC1 | 4.84% | 2.61% | 2.56%
23 | CCCCCCOc1ccc2ccccc2c1CNCCCCCCNCc1c(OCCCCCC)ccc2ccccc12 | 16.8% | 21.5% | 7.86%
24 | Nc1ncc(-c2ccc(Cl)c(Cl)c2)c(N)n1 | 0.86% | 1.64% | 0.31%
25 | COc1cc2c(cc1C(F)(F)F)N(C(=O)Nc1cc(Br)cc(-c3cccnc3)c1)CC2 | 8.34% | 6.53% | 6.18%
26 | O=C(c1cccc(COc2ccc3c(c2)CCN(C2CCCC2)CC3)c1)N1CCN(c2ccncc2)CC1 | 8.85% | 5.59% | 7.88%
27 | CN1CCN(c2ccnc3ccc(NC(=O)Cc4cccc(Cl)c4Cl)cc23)CC1 | 1.15% | -1.14% | -0.31%
28 | COc1ccc(CN2CCN(Cc3cc(Cl)ccc3O)CC2CCO)c(C)c1C (stereo not given) | -1.12% | 0.94% | 0.13%
29 | COc1ccc(Br)cc1/C=C/C(=O)Nc1ccc2c(c1)CCCN(C)C2 | 0.84% | 3.78% | 3.56%
30 | CC(C)CC(NC(=O)c1cc2ccccc2s1)C(=O)N1CCCCCC1c1ccc(C(C)(C)C)cc1 (stereo not given) | -2.77% | -0.83% | -0.81%
31 | CN(C)CCCOc1cccc(NC(=O)Nc2ccc(-c3ccccc3)cc2)c1 | -1.01% | -1.23% | -3.41%
32 | NCCCOc1cnc(-c2ccccc2)c2nc(-c3nonc3N)n(CCc3ccccc3)c12 | 4.6% | 2% | 1.33%
33 | CCCCCCn1c(Sc2ccc(C#N)c([N+](=O)[O-])c2)nnc1-c1ccccc1 | 8.64% | 11.1% | 6.76%
34 | COc1cc(C)nc2ccc(NC(=O)Nc3cccc4ccccc34)cc12 | 3.38% | 5.33% | 3.45%
35 | Cc1cc(NC2CCCC2)nc(Nc2ccccc2F)n1 | 11.8% | 4.74% | 2.95%
